Measurements as given in PubChem BioAssay AID504690 (Sanford-Burnham Center for Chemical Genomics, 2011).
The campaign covered roughly 350,000 compounds. About 2,700 (0.77%) were called active.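 The calls were made as follows: active = inhibition reaching at least a set limit at 20 µM in the primary screen (cut at about 59% in these data); inactive = the rest.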 The sample as a whole holds a higher share of actives than the screen did.

System: glucose-6-phosphate dehydrogenase-6-phosphogluconolactonase (Plasmodium falciparum 3D7)
Test: inhibition of malaria parasite G6PD (PfGluPho) – biochemical, fluorescence intensity, uHTS, primary screen (AID 504690);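 also: 0% = DMSO wells with substrate and 100% = DMSO wells lacking glucose-6-phosphate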
Conditions: PfGluPho enzyme, NADPH resazurin-diaphorase fluorescence; at 20 µM; stronger effect = higher value

inhibition, inactive:
O=C(O)C1CCN(C(=O)OCc2ccccc2)CC1 -0.22%, CN(C)C(=O)c1ccc(NC(=O)COC(=O)c2cc3c(s2)CCCCC3)cc1 -5.04%, CCCCNC(=O)c1ccccc1NC(=O)C1=C(C)OCCS1 -13.5%, C/C(CC(=O)NC(C)c1ccccc1)=N\NC(N)=S (stereo not given) 6.14%, COc1ccc(CCn2c(NCCCN3CCOCC3)nc3c2c(=O)[nH]c(=O)n3C)cc1 5.12%, COc1ccc(CN2CCCC(C(=O)N3CCCCC3)C2)cc1 (stereo not given) 0.72%, COc1ccc(-c2nn(-c3ccccc3)cc2C(=O)Nc2nccs2)cc1OC 32.2%, O=C(CCN1C(=O)c2ccncc2C1=O)Nc1cc(F)ccc1F -12.6%, O=C(CCN1CCCCC1)N=Nc1c(O)[nH]c2ccccc12 6.66%, COc1ccc(S(=O)(=O)N2CCOCC2)cc1NC(=O)Cc1coc2cc(C)ccc12 -4.24%, O=C(NCc1ccccc1)C1CCCN(S(=O)(=O)c2cccs2)C1 (stereo not given) 3.61%, O=C(c1cccnc1)N1CCN(S(=O)(=O)c2cccs2)CC1 -17.9%, O=C1OC[C@@H]2CCCN2C(=O)[C@H](CC(=O)N(CCO)Cc2ccccc2)C/C=C\CC[C@@H]1Cc1ccc(F)cc1 -6.25%, Cc1cc(-c2n[nH]c(=S)n2/N=C/C(Br)=C/c2ccccc2)n[nH]1 23.4%, COc1cc2c(C(=O)N(C)c3cc(Cl)ccc3OC)cn(C)c(=O)c2cc1OC -11.9%, Cc1c(NC(=O)CSc2cccc3cccnc23)c(=O)n(-c2ccccc2)n1C 6.71%, O=C(O)C(=Cc1ccc([N+](=O)[O-])cc1)CCc1ccccc1 -27.5%, Cc1ccc(-n2ncc(C(=O)NC3CC3)c2C2CCN(C(=O)OC(C)(C)C)CC2)c(C)c1 -21.1%, COc1ccc(Nc2ncc(F)c(N3CCOCC3)n2)cc1 -2.57%, COc1ccccc1OCCC(=O)OCC(=O)NCc1ccccc1 9.79%, CN1C2CCC1CC(NC(=O)c1ccc([N+](=O)[O-])cc1)C2 (stereo not given) -5.81%, CCCCSc1nc2c(c(=O)n1CC)SC(C)C2 (stereo not given) -22.8%, Cc1cccc(N2C(=O)N3[C@H](c4ccc(F)cc4)[C@@H]4C(=O)N(C5CCCCC5)C(=O)[C@@H]4[C@]3(Cc3ccccc3)C2=O)c1 -21.6%, Cc1ccc(S(=O)(=O)N2CCCCC2)cc1NC(=O)[C@@H]1CCCN1C(=O)c1cccs1 -10%, Cc1ccc2oc(=O)ccc2c1 -9.67%, CC1CCCN(S(=O)(=O)c2ccc(N(C(=O)c3cnccn3)C(C(=O)NC3CCCCC3)c3cccs3)cc2)C1 (stereo not given) 13.2%, CN1CCc2nc(SC(C(=O)O)c3ccccc3)c(C#N)c(-c3cccs3)c2C1 (stereo not given) 33.9%, Cn1c(-c2sc3cc(C(F)(F)F)cnc3c2-c2ccccc2)n[nH]c1=S 27.8%, CCOC(=O)C1CCCN(CCSc2ccc(C)cc2)C1 (stereo not given) -1.97%, O=C(CN(CC1CCCO1)C(=O)CNS(=O)(=O)c1ccc(F)cc1)NCc1ccco1 (stereo not given) 9.81%, O=c1c2c(nc3nc[nH]n13)CCC2 16.4%, CCc1cccc2c3c([nH]c12)C(CC)(CC(=O)O)OCC3 (stereo not given) -16.9%, Cc1ccc(Cc2c(-c3ccc(C)cc3)nc3c4ccccc4ccn23)cc1 31.4%, COc1ccc(C(=O)OC(C)C(=O)NC2CCCC2)cc1S(=O)(=O)N1CCOCC1 (stereo not given) -8.93%, COc1ccc2[nH]c(=O)c(C3c4cc(OC)c(OC)cc4CCN3C(=O)c3ccco3)cc2c1 (stereo not given) 8.2%, CCc1ccc(NC(=O)C(=O)NNC(=O)c2cccs2)cc1 -15.6%, O=C(Oc1c(-c2ccco2)oc2ccccc2c1=O)c1cccnc1 -16.3%, CN(Cc1ccccc1)S(=O)(=O)c1nnc(NC(=O)c2ccccc2F)s1 27.5%, O=S1(=O)N=C(N(CCO)/N=C/c2ccccc2F)c2ccccc21 -22.8%, COc1cc(C=NNC(=O)c2cccnc2)ccc1OC(=O)c1ccccc1F 0.22%, CSc1ccc(CCNC(=O)C2CCN(c3nnc(-n4cccc4)s3)CC2)cc1 -2.74%, CC1CCC(NS(=O)(=O)c2ccc3c(c2)n(C)c(=O)c(=O)n3C)CC1 (stereo not given) -1.38%, CCOC(=O)C(NC(C)=O)C(=O)Nc1ccc(OC)cc1 (stereo not given) -2.17%, Cc1ccccc1OCC(=O)Nc1nnc(S(=O)(=O)N2CCCC2)s1 -10.3%, CN1CCN(c2nc(Nc3ccc(O)cc3)nc3ccccc23)CC1 3.52%, Cc1ccc(OCCNC(=O)CNC(=O)c2ccc(C)c(C)c2)cc1 -19.6%, O=C(COC(=O)Cc1ccc(F)cc1)Nc1cc(S(=O)(=O)N2CCOCC2)ccc1N1CCCC1 -0.28%, COc1ccccc1C(=O)N1CCNC(=O)C1CC(=O)Nc1ccc(Cl)cc1 (stereo not given) -0.83%, COc1ccc(Cl)cc1C(=O)Nc1ccc(N(C)C(C)=O)cc1 7.67%, O=C(O)/C=C\C(=O)Nc1ccc(OCc2ccccc2)cc1 -24.5%, OC(CN=c1sc2ccccc2n1CC(O)COc1ccccc1)COc1ccccc1 (stereo not given) 22.7%, COc1ccc(OC)c(/C=C/C(=O)c2ccc3c(c2)OCO3)c1 2.18%, O=C(NC12CC3CC(CC(C3)C1)C2)N1CCCC(CO)C1 (stereo not given) -9.02%, Cc1cccc(NC(=O)c2cccc(S(=O)(=O)N3CCCC3)c2)n1 -1.18%, CCOc1ccc(NS(=O)(=O)c2ccc(C(=O)NCC3CCCO3)cc2)cc1 (stereo not given) 9.67%, Cc1ccc(CSCCNC(=O)CN(c2ccc(F)cc2)S(C)(=O)=O)cc1 -11.7%, C[C@@H]1CN([C@@H](C)CO)S(=O)(=O)c2ccc(-c3ccc(C(=O)N(C)C)cc3)cc2O[C@@H]1CN(C)Cc1ccccc1C(=O)O 1.43%, Cc1ccc(C(=O)OCC(=O)Nc2ccc(Cl)cn2)cc1S(=O)(=O)N1CCOCC1 -1.58%, COCC(C)NC(=O)CSc1nc2nn(-c3ccccc3)c(=O)c-2c2n1CCCCC2 (stereo not given) -8.52%, O=C(NC1CCCC1)C(c1ccc(Cl)cc1)N(C(=O)c1csnn1)C1CC1 (stereo not given) -0.62%, Cc1ccc(NC(=O)OCCNC(=O)c2ccncc2)cc1 -14.7%, CC(C)Cc1nnc(N)s1 -0.68%, Cc1ccc(C=O)c([B-](F)(F)F)c1 -13.1%, O=C(CNC(=O)c1cccs1)N/N=C/c1cccc(Br)c1 -3.31%, CCOC(=O)N1CCC(NC(=O)c2ccc3nc(N4CCOCC4)sc3c2)CC1 -2.75%, Cn1c(SCC(=O)Nc2ccc(Br)cc2F)nnc1-c1ccco1 -4.98%, COc1ccc(S(=O)(=O)NCc2cccnc2)cc1NC(=O)c1ccc(C)cc1 -3.1%, CCOc1ccc(S(=O)(=O)N2CCN(C(=S)NCC3CCCO3)CC2)cc1 (stereo not given) 8.65%, COC(=O)/C=C\C(=O)Nc1cccc([N+](=O)[O-])c1 45.2%, C/C=C/c1ccc(OCC(=O)OCC(=O)Nc2c(C)nn(-c3ccccc3)c2C)c(OC)c1 -4.73%, CCN(C(=O)CSc1nnc(-c2ccncc2)o1)c1ccccc1 -2.03%, C=CCCC(=O)N1C[C@H]2CON(C)[C@H]2C[C@H]1c1cccc(Nc2ccccc2)c1 21.3%

inhibition, active:
COCCN1C=C2C(=O)C(C)(OC(=O)C3CCCC3)C(=O)C=C2C=C1c1ccsc1 (stereo not given) 72.5%, Cc1ccnc(-n2sc3ccccc3c2=O)n1 97%, Cc1cccc(C(=O)Nc2nnc(S(=O)(=O)N3CCCCCC3)s2)c1 95.7%, COc1ccc2c(c1)c(=Cc1ccc(N(C)C)cc1)c1cc(-c3ccccc3)[n+](C)n12 70%, CSc1n[nH]c(=S)n1N 65.2%, O=C(Nc1nnc(S(=O)(=O)N2CCOCC2)s1)c1cccc(Br)c1 103%, Nc1ccc(-c2nnc(-c3ccc(-c4ccccc4)cc3)o2)cc1 64%, FC(F)(F)C1CCCN(c2nsc3ccccc23)C1 (stereo not given) 110%, COc1c(O)ccc2c1CN1CCc3cc4c(cc3C1C2)OCO4 (stereo not given) 75.1%, CCOc1ccccc1Nc1ccc2nonc2c1[N+](=O)[O-] 77.2%, S=c1[nH]nc(-c2cc(-c3ccsc3)n[nH]2)n1-c1ccccc1 63%, CCN(CC)c1ccc2oc(=O)c(C)nc2c1 94.1%, Cc1ccc(-c2nc3ccc(Cl)cn3c2Cc2ccccc2)cc1 87.1%, COc1ccc(Nc2cc(Sc3ccc(OC)cc3)ncn2)cc1 77.5%, Cc1nc(N2CCOCC2)sc1C(=O)NN 61.7%, Cc1ccc2nc(-c3ccc(Br)cc3)cn2c1 91.8%, CN(C)C(=O)N=NC(=O)N(C)C 62.4%, Cc1coc2c(O)cc3c(c12)OC1(N2CCCCC2)C(=O)NCCCC31 (stereo not given) 101%
